Test results as given in PubChem BioAssay.
Results filed as inconclusive are left out. For part of these data: Measured potencies and affinities stand elsewhere. The source made the active and inactive calls.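 Rule for the calls, unless noted: active = luciferase signal above three times the same-plate solvent-only control wells; inactive = the rest.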

Assays:
[1] = polyglutamine-triggered caspase-3 activation inhibitors, cell-based (AID 1583); conditions: polyglutamine-induced caspase-3 activation, cell assay; stronger effect = higher value;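 tested at 10 µM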
[2] = suppressors of polyQ aggregation in yeast, 75Q-TubU reporter (AID 1593); conditions: Yeast 75Q polyglutamine aggregation reporter
[3] = rescue of polyQ-huntingtin neuronal dysfunction in worms, whole organism, C. elegans mechanosensory neurons, N-terminal huntingtin (AID 1599); conditions: touch response, stronger effect = higher value
[4] = inhibitors of mitochondrial cytochrome c release, biochemical, purified mitochondria (AID 1603); conditions: stronger effect = lower value;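 note: mouse liver mitochondria challenged with calcium chloride; signal normalized to the plate average as 100%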
[5] = inhibitors of polyQ protein aggregation (AID 1604); conditions: polyglutamine-induced protein aggregation inhibition assay; stronger effect = higher value; tested at 2.5 µM
[6] = enhancers of glutamate uptake in motor neurons, MN-1 cell line (AID 1612); conditions: MN-1 motor neuron cells, stronger effect = higher value;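 note: tested at 1 µM final; 0% = mean of DMSO vehicle wells on each plate; positive means more glutamate uptake than control and negative means less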
[7] = reducers of polyQ inclusions in PC12 cells, cell-based, NGF-treated PC12, GFPQ80 (AID 1614); conditions: PC12 NGF-treated GFP-polyQ80 inclusion reduction;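 note: lower means fewer inclusions and 0 means no inclusions at all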
[8] = suppressors of polyglutamine aggregation in yeast, 75Q-TubH (AID 1616); conditions: S. cerevisiae 75Q-TubH polyglutamine aggregation suppression; stronger effect = higher value
[9] = liver-stage malaria parasite growth inhibition, primary screen, cell-based, HepG2, luciferase luminescence, HepG2 viability (AID 624349; in the data active = parasite load remaining mostly below about 12%, no sharp cut-off; inactive = mostly above about 10%;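 note: 100% = mean of DMSO negative control wells on the same plate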); conditions: P. berghei liver stage in HepG2, luciferase luminescence, concentration not given here; parasite load remaining: stronger effect = lower value; viability: measured here: HepG2 viability without parasites
[10] = molecular target: Mitogen-activated protein kinase 7 (Homo sapiens) (UniProt Q13164); assay: ERK5 transactivation activators in reporter cells, primary screen, cell-based, HTS (AID 1508626); conditions: HeLa Gal4-ERK5 transactivation, 18 h, at 5 µM, stronger effect = higher value;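 note: luciferase driven by Gal4-ERK5 fusion binding five Gal4 sites before minimal TATA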
Mitogen-activated protein kinase 7 (Homo sapiens), sequence (Q13164 whole entry, looked up, the tested form may be a part): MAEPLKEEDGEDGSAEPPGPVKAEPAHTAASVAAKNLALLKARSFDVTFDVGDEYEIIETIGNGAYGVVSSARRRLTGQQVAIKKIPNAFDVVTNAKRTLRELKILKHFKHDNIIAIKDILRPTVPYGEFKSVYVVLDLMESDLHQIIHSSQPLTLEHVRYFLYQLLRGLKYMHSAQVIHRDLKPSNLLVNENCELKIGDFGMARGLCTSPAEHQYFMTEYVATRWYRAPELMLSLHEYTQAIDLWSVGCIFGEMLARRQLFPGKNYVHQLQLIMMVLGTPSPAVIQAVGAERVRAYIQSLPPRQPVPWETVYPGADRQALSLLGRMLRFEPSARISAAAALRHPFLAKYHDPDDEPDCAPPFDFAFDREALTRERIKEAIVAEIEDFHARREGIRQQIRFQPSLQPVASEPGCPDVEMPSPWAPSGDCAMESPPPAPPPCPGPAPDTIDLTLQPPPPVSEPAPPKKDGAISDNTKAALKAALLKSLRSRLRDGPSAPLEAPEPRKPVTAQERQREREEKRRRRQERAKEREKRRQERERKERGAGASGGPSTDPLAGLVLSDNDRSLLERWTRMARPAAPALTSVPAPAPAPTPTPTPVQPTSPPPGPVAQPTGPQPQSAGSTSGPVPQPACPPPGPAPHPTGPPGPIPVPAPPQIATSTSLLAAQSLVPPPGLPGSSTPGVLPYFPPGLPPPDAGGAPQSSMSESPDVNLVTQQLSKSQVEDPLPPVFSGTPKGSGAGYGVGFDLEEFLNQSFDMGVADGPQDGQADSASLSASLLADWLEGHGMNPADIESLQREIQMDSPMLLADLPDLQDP

[11] = molecular target: ATP-dependent translocase ABCB1 (Homo sapiens) (UniProt P08183); assay: MDR1 (ABCB1) efflux transporter inhibition, cell-based (AID 377; in the data active = fluorescence slope change above about 50%); conditions: MDR1-expressing cells, fluorescent substrate accumulation slope; stronger effect = higher value; concentration not given here
ATP-dependent translocase ABCB1 (Homo sapiens), sequence (P08183 whole entry, looked up): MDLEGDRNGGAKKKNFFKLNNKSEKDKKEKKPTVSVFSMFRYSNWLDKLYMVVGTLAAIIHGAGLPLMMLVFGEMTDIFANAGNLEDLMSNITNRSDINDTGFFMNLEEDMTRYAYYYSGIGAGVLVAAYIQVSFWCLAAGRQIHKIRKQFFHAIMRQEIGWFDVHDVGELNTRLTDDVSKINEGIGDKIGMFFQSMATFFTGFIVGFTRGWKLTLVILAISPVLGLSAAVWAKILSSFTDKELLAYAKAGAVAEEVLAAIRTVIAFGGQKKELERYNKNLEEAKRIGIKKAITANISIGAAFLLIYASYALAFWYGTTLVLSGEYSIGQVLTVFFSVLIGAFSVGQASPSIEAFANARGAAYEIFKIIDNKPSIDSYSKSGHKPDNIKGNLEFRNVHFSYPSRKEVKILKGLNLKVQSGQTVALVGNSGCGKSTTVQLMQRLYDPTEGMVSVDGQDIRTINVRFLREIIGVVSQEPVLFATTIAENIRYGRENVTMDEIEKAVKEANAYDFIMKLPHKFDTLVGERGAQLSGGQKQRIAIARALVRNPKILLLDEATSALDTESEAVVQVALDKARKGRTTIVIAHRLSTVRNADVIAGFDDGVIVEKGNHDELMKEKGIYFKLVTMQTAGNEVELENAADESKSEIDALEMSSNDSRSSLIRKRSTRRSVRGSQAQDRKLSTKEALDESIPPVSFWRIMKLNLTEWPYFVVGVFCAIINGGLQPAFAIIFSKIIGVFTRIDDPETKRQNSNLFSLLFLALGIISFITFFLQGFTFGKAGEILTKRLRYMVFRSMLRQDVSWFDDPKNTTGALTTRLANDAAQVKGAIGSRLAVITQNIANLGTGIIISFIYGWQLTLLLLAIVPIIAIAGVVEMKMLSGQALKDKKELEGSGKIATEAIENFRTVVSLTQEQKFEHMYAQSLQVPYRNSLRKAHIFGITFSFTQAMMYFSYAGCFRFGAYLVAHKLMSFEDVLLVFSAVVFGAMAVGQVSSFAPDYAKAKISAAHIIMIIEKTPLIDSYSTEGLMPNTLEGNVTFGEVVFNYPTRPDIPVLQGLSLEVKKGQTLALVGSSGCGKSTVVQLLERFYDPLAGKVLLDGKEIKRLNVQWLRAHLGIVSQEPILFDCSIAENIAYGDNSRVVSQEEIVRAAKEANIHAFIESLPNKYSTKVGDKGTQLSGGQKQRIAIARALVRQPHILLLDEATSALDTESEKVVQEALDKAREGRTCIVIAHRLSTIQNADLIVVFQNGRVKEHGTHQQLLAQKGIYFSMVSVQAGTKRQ

[12] = hESC survival regulators, cell-based (AID 493140; call rule not given here;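 note: cells exposed to compounds for four days before counting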); conditions: human embryonic stem cell survival screen; stronger effect = higher value
[13] = viability rescue of complex I mutant cybrids, primary screen, cell-based, galactose medium, ATP luminescence (AID 1645843;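 active = z-score of at least 1.8 in each of two replicates, scored against plate mean and spread of sample wells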;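 note: positive z means more ATP and so rescue of galactose-driven cybrid death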); conditions: complex I mutant cybrid cells, 72 h, stronger effect = higher value
[14] = protection of motor neurons from glutamate death, cell-based, TUNEL DNA degradation staining, MNGlu (AID 1594; call rule not given here); conditions: glutamate-induced death, at 1 µM, stronger effect = higher value
[15] = protection against mutant huntingtin cytotoxicity, PC12 cells, LDH release (AID 1610); conditions: PC12 mutant huntingtin toxicity, final LDH at 4 uM, stronger effect = lower value

COc1ccc2c3c1O[C@H]1[C@@H](O)C=CC4[C@@H](C2)N(C)CC[C@@]341 (stereo partly specified)
inhibition [1]: -19% | score [2]: 1.17 | rescue above control [3]: 2.82 | cytochrome c release ratio [4]: 0.92 | inhibition of aggregation [5]: 61.9% | glutamate uptake change [6]: -22% | inclusion score [7]: 2 | aggregation suppression score [8]: 1.22

CC[C@H]1C(=O)OC[C@@H]1Cc1cncn1C
parasite load remaining [9]: 76.7% (inactive) | viability [9]: 70.2% | luciferase signal [10]: 84 AU (inactive)

CN1C2CCC1C(C(=O)O)C(OC(=O)c1ccccc1)C2 (stereo unspecified)
inhibition [1]: -11.5% | score [2]: 0.85 | rescue above control [3]: -9.16 | cytochrome c release ratio [4]: 1.03 | inhibition of aggregation [5]: 41.5% | glutamate uptake change [6]: -21% | inclusion score [7]: 2 | aggregation suppression score [8]: 1.17

O=c1ccc2cc(O[C@H]3O[C@H](CO)[C@@H](O)[C@H](O)[C@H]3O)c(O)cc2o1
inhibition [1]: -25.3% | score [2]: 0.99 | rescue above control [3]: -9.34 | cytochrome c release ratio [4]: 0.66 | inhibition of aggregation [5]: 56.9% | glutamate uptake change [6]: 21.7% | inclusion score [7]: 2 | aggregation suppression score [8]: 0.763

CCNC(C)Cc1cccc(C(F)(F)F)c1 (stereo unspecified)
fluorescence slope change [11]: 23.3% (inactive) | inhibition [1]: -12% | score [2]: 1.17 | rescue above control [3]: -3.67 | cytochrome c release ratio [4]: 0.91 | inhibition of aggregation [5]: 15.7% | glutamate uptake change [6]: -14.9% | inclusion score [7]: 2 | aggregation suppression score [8]: 1.24

O=C1Nc2ccc(Cl)cc2C(c2ccccc2)=NC1O (stereo unspecified)
inhibition [1]: -2.46% | score [2]: 1.01 | rescue above control [3]: -7.17 | cytochrome c release ratio [4]: 1.14 | inhibition of aggregation [5]: 32% | glutamate uptake change [6]: 0.27% | aggregation suppression score [8]: 0.898

COc1cc(CCN)cc(OC)c1OC
inhibition [1]: 8.49% | score [2]: 1.47 | rescue above control [3]: -5.41 | cytochrome c release ratio [4]: 0.91 | inhibition of aggregation [5]: 22.4% | glutamate uptake change [6]: -3.12% | inclusion score [7]: 2 | aggregation suppression score [8]: 1.23

O=c1ccc2cc(O[C@@H]3OC(CO)[C@@H](O)[C@@H](O)C3O)c(O)cc2o1 (stereo partly specified)
survival [12]: 4.42 (inactive) | luciferase signal [10]: 48 AU (inactive)

COc1ccc(CN2CCN(C)C(CCO)C2)c(OC)c1OC (stereo unspecified)
z-score [13]: -0.21 (inactive)

CN1CC[C@]23c4c5ccc(O)c4O[C@H]2C(=O)CCC3[C@H]1C5 (stereo partly specified)
inhibition [1]: 7.55% | score [2]: 1.13 | rescue above control [3]: -11.3 | cytochrome c release ratio [4]: 1.11 | inhibition of aggregation [5]: -0.68% | glutamate uptake change [6]: 20.7% | inclusion score [7]: 2 | aggregation suppression score [8]: 1.27

COC(=O)C1C(OC(=O)c2ccccc2)CC2CCC1N2C (stereo unspecified)
inhibition [1]: -2.13% | score [2]: 1.1 | rescue above control [3]: -9 | cytochrome c release ratio [4]: 0.85 | inhibition of aggregation [5]: 32% | glutamate uptake change [6]: -26.1% | inclusion score [7]: 2 | aggregation suppression score [8]: 1.26

ClC1=C(Cl)C2(Cl)C3C4CC(C5OC45)C3C1(Cl)C2(Cl)Cl (stereo unspecified)
inhibition [1]: 8.56% | score [2]: 0 | rescue above control [3]: 3.84 | cytochrome c release ratio [4]: 1.81 | inhibition of aggregation [5]: 72.4% | glutamate uptake change [6]: -23.9% | aggregation suppression score [8]: 0.719

CCOC(=O)C1C(OC(=O)c2ccccc2)CC2CCC1N2C (stereo unspecified)
inhibition [1]: 4.42% | score [2]: 1.01 | rescue above control [3]: -8 | cytochrome c release ratio [4]: 0.89 | inhibition of aggregation [5]: 44.2% | glutamate uptake change [6]: -24.3% | inclusion score [7]: 2 | aggregation suppression score [8]: 1.45

O=C1CN=C(c2ccccc2)c2cc(Cl)ccc2N1
inhibition [1]: 6.42% | score [2]: 1.16 | protection [14]: 38% (active) | rescue above control [3]: 2.8 | cytochrome c release ratio [4]: 0.98 | inhibition of aggregation [5]: 2.04% | glutamate uptake change [6]: -20.9% | inclusion score [7]: 2 | aggregation suppression score [8]: 1.12

CN1C(=O)C(O)N=C(c2ccccc2)c2cc(Cl)ccc21 (stereo unspecified)
inhibition [1]: -6.64% | score [2]: 1.21 | rescue above control [3]: 0.82 | cytochrome c release ratio [4]: 0.99 | inhibition of aggregation [5]: 8.84% | glutamate uptake change [6]: 4.66% | inclusion score [7]: 2 | aggregation suppression score [8]: 1.05

CN1CC[C@]23c4c5ccc(O)c4O[C@H]2[C@H](O)C=CC3[C@H]1C5 (stereo partly specified)
inhibition [1]: 2.86% | score [2]: 1.09 | rescue above control [3]: -1.93 | cytochrome c release ratio [4]: 1.03 | inhibition of aggregation [5]: 32% | glutamate uptake change [6]: 6.58% | inclusion score [7]: 2 | aggregation suppression score [8]: 1.13

CCCCCc1cc(O)c2c(c1)OC(C)(C)C1CCC(C)=CC21 (stereo unspecified)
inhibition [1]: 5.35% | score [2]: -0.54 | rescue above control [3]: -0.11 | cytochrome c release ratio [4]: 2.94 | inhibition of aggregation [5]: 34.7% | normalised LDH release [15]: 0.893 | glutamate uptake change [6]: -3.83% | aggregation suppression score [8]: 0.291

NCCC(O)C(=O)N[C@@H]1C[C@H](N)[C@@H](O[C@H]2O[C@H](CN)[C@@H](O)[C@H](O)[C@H]2N)[C@H](OC2O[C@H](CO)[C@H](O)[C@H]2O)[C@H]1O (stereo partly specified)
inhibition [1]: 5.62% | score [2]: 1.4 | rescue above control [3]: 9.62 | cytochrome c release ratio [4]: 1.37 | inhibition of aggregation [5]: 83.3% | glutamate uptake change [6]: 13.4% | inclusion score [7]: 2 | aggregation suppression score [8]: 1.55
